Measurements reported in PubChem BioAssay AID1159580 (chemical genetic matrix, 2015).
The campaign covered roughly 5,500 compounds. About 2,000 (36%) were called active. Another 18% or so got no clear call; they are omitted. Rule as the data show it: active = normalized growth mostly below about 0.91 (no sharp cut-off); inconclusive = no clear call, values can overlap the other calls; inactive = mostly above about 0.92. Some of the results follow.

Test: chemical genetic growth profiling, strain panel (AID 1159580);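 also: tested at 20 µM; growth read once vehicle control cultures reached saturation at 30 °C; 1 = growth at the plate median or of vehicle wells; lower values mean less growth of the strain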
Conditions: growth OD
[1] = S. cerevisiae deletion strains, locus YGR078C, strain PAC10, hits give low values
[2] = S. cerevisiae deletion strains, locus YMR263W, strain SAP30, hits give low values
[3] = S. cerevisiae deletion strains, locus YMR307W, strain GAS1, hits give low values
[4] = S. cerevisiae deletion strains, locus YNL322C, strain KRE1, hits give low values
[5] = S. cerevisiae deletion strains, locus YPL241C, strain CIN2, hits give low values
[6] = S. cerevisiae deletion strains, locus YDL101C, strain DUN1, hits give low values
[7] = S. cerevisiae deletion strains, locus YHR030C, strain SLT2, hits give low values
[8] = S. cerevisiae deletion strains, locus YAR019C, strain CDC15, hits give low values
[9] = S. cerevisiae deletion strains, locus YBL105C, strain PKC1, hits give low values
[10] = S. cerevisiae deletion strains, locus YBR135W, strain CKS1, hits give low values
[11] = S. cerevisiae deletion strains, locus YBR136W, strain MEC1, hits give low values
[12] = S. cerevisiae deletion strains, locus YBR160W, strain CDC28, hits give low values
[13] = S. cerevisiae deletion strains, locus YDL017W, strain CDC7, hits give low values
[14] = S. cerevisiae deletion strains, locus YDL028C, strain MPS1, hits give low values
[15] = S. cerevisiae deletion strains, locus YDL108W, strain KIN28, hits give low values
[16] = S. cerevisiae deletion strains, locus YDL132W, strain cdc53, hits give low values
[17] = S. cerevisiae deletion strains, locus YDL214C, strain PRR2, hits give low values
[18] = S. cerevisiae deletion strains, locus YDR052C, strain DBF4, hits give low values
[19] = S. cerevisiae deletion strains, locus YDR054C, strain cdc34, hits give low values
[20] = S. cerevisiae deletion strains, locus YDR226W, strain ADK1, hits give low values
[21] = S. cerevisiae deletion strains, locus YDR477W, strain SNF1, hits give low values
[22] = S. cerevisiae deletion strains, locus YER123W, strain YCK3, hits give low values
[23] = S. cerevisiae deletion strains, locus YER133W, strain GLC7, hits give low values
[24] = S. cerevisiae deletion strains, locus YFL009W, strain cdc4, hits give low values
[25] = S. cerevisiae deletion strains, locus YFL029C, strain CAK1, hits give low values
[26] = S. cerevisiae deletion strains, locus YFR003C, strain YPI1, hits give low values
[27] = S. cerevisiae deletion strains, locus YFR019W, strain FAB1, hits give low values
[28] = S. cerevisiae deletion strains, locus YFR028C, strain CDC14, hits give low values
[29] = S. cerevisiae deletion strains, locus YGR040W, strain KSS1, hits give low values
[30] = S. cerevisiae deletion strains, locus YGR052W, strain FMP48, hits give low values
[31] = S. cerevisiae deletion strains, locus YGR092W, strain DBF2, hits give low values
[32] = S. cerevisiae deletion strains, locus YHR079C, strain IRE1, hits give low values
[33] = S. cerevisiae deletion strains, locus YHR082C, strain KSP1, hits give low values
[34] = S. cerevisiae deletion strains, locus YHR205W, strain SCH9, hits give low values
[35] = S. cerevisiae deletion strains, locus YIL147C, strain SLN1, hits give low values
[36] = S. cerevisiae deletion strains, locus YJL095W, strain BCK1, hits give low values
[37] = S. cerevisiae deletion strains, locus YJL128C, strain PBS2, hits give low values
[38] = S. cerevisiae deletion strains, locus YJL157C, strain FAR1, hits give low values
[39] = S. cerevisiae deletion strains, locus YJR016C, strain ILV3, hits give low values
[40] = S. cerevisiae deletion strains, locus YJR066W, strain TOR1 (second series), hits give low values
[41] = S. cerevisiae deletion strains, locus YJR066W, strain TOR1, hits give low values
[42] = S. cerevisiae deletion strains, locus YKL048C, strain ELM1, hits give low values
[43] = S. cerevisiae deletion strains, locus YKL067W, strain YNK1, hits give low values
[44] = S. cerevisiae deletion strains, locus YKL101W, strain HSL1, hits give low values
[45] = S. cerevisiae deletion strains, locus YKL193C, strain SDS22, hits give low values
[46] = S. cerevisiae deletion strains, locus YKL203C, strain TOR2, hits give low values
[47] = S. cerevisiae deletion strains, locus YLR113W, strain HOG1, hits give low values
[48] = S. cerevisiae deletion strains, locus YLR133W, strain CKI1, hits give low values
[49] = S. cerevisiae deletion strains, locus YLR403W, strain SFP1, hits give low values
[50] = S. cerevisiae deletion strains, locus YML070W, strain DAK1, hits give low values
[51] = S. cerevisiae deletion strains, locus YMR001C, strain CDC5, hits give low values
[52] = S. cerevisiae deletion strains, locus YMR205C, strain PFK2 (second series), hits give low values
[53] = S. cerevisiae deletion strains, locus YMR277W, strain FCP1, hits give low values
[54] = S. cerevisiae deletion strains, locus YNL006W, strain LST8, hits give low values
[55] = S. cerevisiae deletion strains, locus YNL020C, strain ARK1, hits give low values
[56] = S. cerevisiae deletion strains, locus YNL161W, strain CBK1, hits give low values
[57] = S. cerevisiae deletion strains, locus YNL183C, strain NPR1, hits give low values
[58] = S. cerevisiae deletion strains, locus YNL207W, strain RIO2, hits give low values
[59] = S. cerevisiae deletion strains, locus YNL222W, strain SSU72, hits give low values
[60] = S. cerevisiae deletion strains, locus YNL307C, strain MCK1 (second series), hits give low values
[61] = S. cerevisiae deletion strains, locus YOL078W, strain AVO1, hits give low values
[62] = S. cerevisiae deletion strains, locus YOL136C, strain PFK27, hits give low values
[63] = S. cerevisiae deletion strains, locus YOR061W, strain CKA2, hits give low values
[64] = S. cerevisiae deletion strains, locus YOR119C, strain RIO1, hits give low values
[65] = S. cerevisiae deletion strains, locus YOR231W, strain MKK1, hits give low values
[66] = S. cerevisiae deletion strains, locus YOR329C, strain SCD5, hits give low values
[67] = S. cerevisiae deletion strains, locus YPL031C, strain PHO85, hits give low values
[68] = S. cerevisiae deletion strains, locus YPL153C, strain RAD53, hits give low values
[69] = S. cerevisiae deletion strains, locus YPL204W, strain HRR25, hits give low values
[70] = S. cerevisiae deletion strains, locus YPL209C, strain IPL1, hits give low values
[71] = S. cerevisiae deletion strains, locus YPL256C, strain CLN2, hits give low values
[72] = S. cerevisiae deletion strains, locus YPR025C, strain CCL1, hits give low values
[73] = S. cerevisiae deletion strains, locus YPR106W, strain ISR1, hits give low values
[74] = S. cerevisiae deletion strains, locus YPR111W, strain DBF20, hits give low values
[75] = S. cerevisiae deletion strains, strain NNK1, hits give low values
[76] = S. cerevisiae deletion strains, strain TSCII, hits give low values

Measured: normalized growth

CCCc1c(-c2ccc(O)cc2)nn(-c2ccc(O)cc2)c1-c1ccc(O)cc1
inactive: S. cerevisiae deletion strains, locus YAL040C, strain CLN3, hits give low values 0.985 | S. cerevisiae deletion strains, locus YCL061C, strain MRC1 (second series), hits give low values 0.999 | S. cerevisiae deletion strains, locus YDR363W, strain ESC2, hits give low values 0.994 | S. cerevisiae deletion strains, locus YER002W, strain NOP16, hits give low values 1 | [1] 1 | [2] 0.995 | [3] 1.01 | S. cerevisiae deletion strains, locus YNL175C, strain NOP13, hits give low values 1.02 | S. cerevisiae deletion strains, locus YNL197C, strain WHI3, hits give low values 1.01 | S. cerevisiae deletion strains, locus YNL224C, strain SQS1, hits give low values 1 | [4] 0.988 | S. cerevisiae deletion strains, locus YOR083W, strain WHI5 (second series), hits give low values 0.948 | [5] 0.991

O=C1CCc2cccc3cccc1c23
inactive: S. cerevisiae deletion strains, locus YAL013W, strain DEP1, hits give low values 0.963 | S. cerevisiae deletion strains, locus YBR229C, strain ROT2, hits give low values 0.984 | [6] 0.932 | S. cerevisiae deletion strains, locus YDR150W, strain NUM1, hits give low values 0.966 | S. cerevisiae deletion strains, locus YEL061C, strain CIN8, hits give low values 0.954 | [1] 0.962 | [7] 0.769 | S. cerevisiae deletion strains, locus YHR087W, strain rtc3, hits give low values 1.01 | S. cerevisiae deletion strains, locus YJL187C, strain SWE1, hits give low values 0.981 | S. cerevisiae deletion strains, locus YJR043C, strain POL32, hits give low values 0.988 | S. cerevisiae deletion strains, locus YJR075W, strain HOC1, hits give low values 0.997 | S. cerevisiae deletion strains, locus YLR058C, strain SHM2 (second series), hits give low values 0.982 | S. cerevisiae deletion strains, locus YML094W, strain GIM5, hits give low values 0.921 | S. cerevisiae deletion strains, locus YMR219W, strain ESC1, hits give low values 0.988 | [2] 0.969 | [3] 1.03 | S. cerevisiae deletion strains, locus YNL153C, strain GIM3, hits give low values 0.934 | S. cerevisiae deletion strains, locus YNL298W, strain CLA4 (second series), hits give low values 0.906 | [4] 0.957 | S. cerevisiae deletion strains, locus YNR030W, strain Alg12, hits give low values 0.927 | S. cerevisiae deletion strains, locus YPL055C, strain LGE1, hits give low values 1 | [5] 0.933 | S. cerevisiae deletion strains, locus YPR135W, strain CTF4, hits give low values 0.713 | S. cerevisiae strains, strain wild type, hits give low values 0.949
active: S. cerevisiae deletion strains, locus YLR039C, strain RIC1, hits give low values 0.679 | S. cerevisiae deletion strains, locus YLR085C, strain ARP6, hits give low values 0.764 | S. cerevisiae deletion strains, locus YLR262C, strain YPT6, hits give low values 0.672

Cc1cccc(N=NC(C(=O)C(F)(F)F)=C(O)c2cccs2)c1
inactive: [8] 0.995 | [9] 0.985 | [10] 0.987 | [11] 0.993 | [12] 0.996 | [13] 0.986 | [14] 0.996 | [6] 0.988 | [15] 0.984 | [16] 0.978 | [17] 0.975 | [18] 0.99 | [19] 0.976 | [20] 0.992 | [21] 0.975 | [22] 0.979 | [23] 0.975 | [24] 0.988 | [25] 0.993 | [26] 0.99 | [27] 0.992 | [28] 0.983 | [29] 0.974 | [30] 0.927 | [31] 0.946 | [7] 0.876 | [32] 0.749 | [33] 1.07 | [34] 0.985 | [35] 0.988 | [36] 0.787 | [37] 0.944 | [38] 0.989 | [39] 0.984 | [40] 0.988 | [41] 1.07 | [42] 0.976 | [43] 0.976 | [44] 0.951 | [45] 0.991 | [46] 1.06 | [48] 0.983 | [49] 0.979 | [50] 0.973 | [51] 0.979 | [52] 0.984 | [53] 0.989 | [54] 0.988 | [55] 0.979 | [56] 0.99 | [57] 0.842 | [58] 0.986 | [59] 0.987 | [60] 0.984 | [61] 0.988 | [62] 0.989 | [63] 0.983 | [64] 0.999 | [65] 0.797 | [66] 0.984 | [67] 0.953 | [68] 0.948 | [69] 0.97 | [70] 0.99 | [72] 0.985 | [73] 0.98 | [74] 0.972 | [75] 0.995 | [76] 0.988
active: [47] 0.713 | [71] 0.777

CN(C)c1ccc(/C=C/c2ccc3ccccc3[n+]2C)cc1
active: [7] 0.532 | [32] 0.49 | [47] 0.677 | [55] 0.61 | [60] 0.589 | [65] 0.548 | [71] 0.626
inactive: [8] 0.966 | [9] 0.961 | [10] 0.974 | [11] 0.956 | [12] 0.959 | [13] 0.969 | [14] 0.976 | [6] 0.988 | [15] 0.965 | [16] 0.975 | [17] 0.817 | [18] 0.954 | [19] 0.965 | [20] 0.961 | [21] 0.83 | [22] 0.799 | [23] 0.801 | [24] 0.976 | [25] 0.978 | [26] 0.959 | [27] 0.87 | [28] 0.967 | [29] 0.798 | [30] 0.745 | [31] 0.775 | [33] 0.806 | [34] 0.64 | [35] 0.959 | [36] 0.666 | [37] 0.943 | [38] 0.733 | [39] 0.983 | [40] 0.928 | [41] 0.607 | [42] 0.899 | [43] 0.798 | [44] 0.815 | [45] 0.982 | [46] 0.823 | [48] 0.816 | [49] 0.672 | [50] 0.811 | [51] 0.978 | [52] 0.887 | [53] 0.976 | [54] 0.979 | [56] 0.977 | [57] 0.782 | [58] 0.962 | [59] 0.968 | [61] 0.984 | [62] 0.786 | [63] 0.69 | [64] 0.833 | [66] 0.965 | [67] 0.807 | [68] 0.833 | [69] 0.726 | [70] 0.966 | [72] 0.969 | [73] 0.977 | [74] 0.96 | [75] 0.97 | [76] 0.966
